Screening data from PubChem BioAssay.
SARS PLpro yeast – SARS-CoV PLP inhibition in yeast | 330,000 tested, 0.19% active | S. cerevisiae expressing SARS-CoV PLpro, growth rescue | AID 485353 | Potency, µM (highest dose often 32.9 µM), hits mostly activators; calls by dose curve; further: nearly all actives have a fitted effect of over 55% in size
NS1 function inh – inhibitors of influenza NS1 protein function | AID 2326 | 270,000 tested, 0.4% active | Potency, µM (doses to about 46.1 µM); calls by dose curve; further: actives are rising curves; nearly all actives have a fitted effect of over 50% in size
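Compounds were scored for reversing the slow growth caused by influenza A NS1 in S. cerevisiae, measured by optical density at 600 nm. Assay medium contained 2% galactose at pH 6.0; NS1-free yeast of the same strain were the positive control.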
Pf growth 48h – P. falciparum growth inhibition at 48 hours (one generation); AID 504832; Potency, µM (top dose mostly 28.7 µM), actives largely listed as inhibitors; 310,000 tested, 5.9% active; P. falciparum luciferase growth in erythrocytes, 48 h
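Luminescence readout; reporter = integrated firefly luciferase in P. falciparum. RBC culture at 2% hematocrit, 0.1% parasitemia final, 37 C/5% CO2; decreased signal taken as growth inhibition.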
Cycloheximide cs – counter-screen hit for Shiga toxin inhibitors, cycloheximide | cell reporter, cycloheximide protein synthesis inhibition counterscreen | AID 2314 | max response, % | 300,000 tested, 12% active; in the data active means max response mostly above about 13%, no sharp cut-off; inactive means mostly below about 14%; further: read at 38.3 µM for the half of the compounds with a filed dose
Shiga inhibitor – blocks Shiga toxin action in Vero cells. Vero cells, Shiga toxin protein synthesis inhibition reporter. inhibition, % at 38.7 µM. 290,000 tested, 9.2% active. AID 2315; in the data active means inhibition mostly above about 28%, no sharp cut-off; inactive means mostly below about 43%
Pf growth 96h – inhibits malaria parasite growth, 96 h. P. falciparum luciferase reporter growth, 96 h. Potency, µM (titrated, usually from 28.7 µM), hits mostly inhibitors. 320,000 tested, 6.9% active. AID 504834
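Parasite growth measured via integrated firefly luciferase reporter in P. falciparum. Infected erythrocytes at 2% hematocrit, 0.05% parasitemia final were treated 96 hours at 37 C under 5% CO2, and luminescence was read.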
Hits are given with their value; n = inactive; u = inconclusive; x = not tested or not shown; + = active, no number; [ ] = remark or other dose. Only some compounds are listed: those with a hit (about 21% of all), similar ones and a draw of the others. Unless noted, the call rests on the fitted dose curve; in most records, active means well fitted inhibition curve with a large enough effect; inconclusive means small, poorly fitted or top-dose-only effect, or another doubt; inactive means no such curve, though single readings can be large or run the other way.

SMILES	SARS PLpro yeast	NS1 function inh	Pf growth 48h	Cycloheximide cs	Shiga inhibitor	Pf growth 96h
COCCN(Cc1nc2ccccc2c(=O)[nH]1)C(=O)c1cccc(S(=O)(=O)N2CCCC2)c1	n	x	u	x	x	n
Cc1cc(N2CCOCC2)nc2ccc(NC(=S)NC(C)C)cc12	n	n	n[0.00184 µM]	n	n	n
Cc1ccc(C(=O)OCc2cn3ccccc3n2)cc1	n	n	n	15	n	n
COc1ccccc1C(CNC(=O)c1ccc(NS(=O)(=O)c2ccc(F)c(C)c2)cc1)N1CCCC1 (stereo not given)	n	x	9.3µM	x	x	12µM
CCOC(=O)Cc1c(C)nc2cc(C)nn2c1C	n	n	n	n	n	13.1µM
CCOC(=O)c1c(NC(=O)COc2ccccc2F)sc2c1CC(C)(C)NC2(C)C	n	x	12µM	x	x	u
COc1ccc(N(CC(=O)NCc2ccco2)S(=O)(=O)c2ccc(OC)c(OC)c2)cc1	n	n	x	n	n	15µM
COc1ccc(S(=O)(=O)N2CCOCC2)cc1NC(=O)COC(=O)C1COc2ccccc2O1 (stereo not given)	n	n	n	n	n	n
CSc1ncc(Cl)c(C(=O)Nc2nnc(SC/C=C/c3ccccc3)s2)n1	n	u	n	n	n	x
Cc1ccccc1Nc1nc(N)nc(COC(=O)c2cccc(S(=O)(=O)NCc3ccccc3)c2)n1	n	n	u	n	n	13µM
COc1ccc(C2Nc3ccccc3C(=O)N2c2ccccc2)cc1CN1CCOCC1 (stereo not given)	n	n	n	n	n	u
CN(CC(=O)NC1CC1)S(=O)(=O)c1ccc(Br)cc1	x	n	8.28µM	n	n	n
CN(C)c1ccc(C(=O)NCc2ccc3c(c2)OCO3)cc1	n	n	n	n	n	n
COC(=O)c1ccccc1NC(=O)COC(=O)c1ccco1	n	n	n	n	n	n[5.75 µM]
Cc1ccc(CNC(=O)c2ccc(Cn3cc(-c4ccc(C)cc4)nc3-c3ccncc3)cc2)cc1	n	n	u	41	42	u
CC(=O)N1CCN(C(=O)CNC(=O)c2ccc(Br)o2)CC1	n	n	n	n	n	n
N=c1c(C(=O)NCCc2ccccc2)cc2c(=O)n3ccccc3nc2n1Cc1ccco1	n	n	2.3µM	n	n	n
COc1cccc(-c2nc(-c3ccccc3)nc(N3CCN(C)CC3)c2C#N)c1	n	x	n	n	n	u
COc1cccc(NC(=S)/C(=C(\[O-])c2cc(C)n(-c3ccccc3F)c2C)[n+]2ccc(N(C)C)cc2)c1	n	n	u	26	n	4.1µM
O=S(=O)(c1cccc(F)c1)N1CCc2sccc2C1c1ccc(OC(F)(F)F)cc1 (stereo not given)	n	n	13µM	n	n	u
CCn1c(CNc2ccc(F)cc2)nnc1SCC(=O)Nc1ccc(OC)cc1OC	n	n	n	n	n	x
O=[N+]([O-])c1ccc(N=Cc2sc3ccccc3c2O)cc1	n	n	n	43	108	n
Cc1cc(C(=O)Nc2nc3ccc(S(C)(=O)=O)cc3s2)c(C)o1	n	n	n	16.5	29.7	n
COc1ccc(CN(C)CC(=O)Nc2ccc(Cl)cc2C(F)(F)F)c(OC)c1	n	n	n	n	n	u
CC(=O)NNc1ncnc2c1cnn2-c1ccc(C)c(Cl)c1	n	x	n	38.5	68.2	8.28µM
SMILES	SARS PLpro yeast	NS1 function inh	Pf growth 48h	Cycloheximide cs	Shiga inhibitor	Pf growth 96h
COc1cccc(-n2c(C)cc(/C=C3\C(=N)N4N=C(CC(=O)N5CCOCC5)SC4=NC3=O)c2C)c1	n	n	n	n	n	n
CCCN(N=Nc1cccc([N+](=O)[O-])c1)c1cccc([N+](=O)[O-])c1	n	n	n	n	n	x
O=C1NC(=O)/C(=C\c2ccccc2OCc2ccc([N+](=O)[O-])cc2)N1	n	n	n	n	n	12µM
Cc1ccc(C(C)C)c(OCC#CCN2CCOCC2)c1	n	n	n	n	x	n
CN(C)c1ccc(NC(=O)/C=C/c2c(Cl)cccc2Cl)cc1	n	n	n	41	59	n
Cc1ccc(C(=O)NC2CCCCCCC2)c(Cl)c1	n	n	n	16.3	x	n
CCOC(=O)C1CCCN(C(=O)CCc2nnc(-c3ccc(C(C)=O)s3)o2)C1 (stereo not given)	n	n	n	63	109	n
CCCc1cc(=O)oc2cc(Oc3ncccn3)ccc12	n	n	n	n	n	x
Clc1ccc2nc(CN3CCCc4ccccc43)cn2c1	n	n	u	23.3	56.3	n
Cc1occc1C(=O)N/N=C/c1ccc(-c2ccccc2)cc1	n	n	n	37	75	n
Cc1ccc(-c2cccc(C(=O)NCc3ccccc3)n2)c2ccccc12	n	n	u	n	n	13.1µM
CCn1c(C)cc(/C=C2/NC(=O)N(CC(=O)Nc3cccc(C)c3)C2=O)c1C	n	n	u	n	n	u
